CYP2C19 inhib: blockers of cytochrome P450 2C19 activity – biochemical, luminescence, ADME assay, primary screen; P33261; CYP2C19 Supersomes, luciferin-H EGE luminescence, 30 min; inhibition, % at 5 µM; 96,000 tested, 21% active; AID 778, 2007;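 active = CYP2C19 inhibition above a set limit at 5 µM in the primary screen, cut at about 50% in these data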;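 note: plate controls were negative control wells for no effect and 2.5 mM tranylcypromine positive control for full effect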
PLAP activator: PLAP enzyme activators, biochemical, luminescence, HTS | Alkaline phosphatase, placental type (Homo sapiens), P05187 | purified PLAP enzyme, luminescent substrate read-out; hits give high values | 96,000 tested, 1.2% active | activation fold at 20 µM; in the data active = activation fold above about 2
CYP2C9 act: human CYP2C9 activators, primary screen, biochemical, luminescence; AID 1024, 2008; 96,000 tested, 1.4% active; Cytochrome P450 2C9 (Homo sapiens), P11712; activation factor at 5 µM; recombinant CYP2C9, luciferin-H conversion; hits give high values; factor 1 = untreated enzyme, 0 = blocked;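 active = activation factor of 2 or more for CYP2C9 at a 5 µM dose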;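 note: 0 = sulfaphenazole-blocked wells and 1 = vehicle-only wells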
Target sequence (P11712 whole entry, looked up): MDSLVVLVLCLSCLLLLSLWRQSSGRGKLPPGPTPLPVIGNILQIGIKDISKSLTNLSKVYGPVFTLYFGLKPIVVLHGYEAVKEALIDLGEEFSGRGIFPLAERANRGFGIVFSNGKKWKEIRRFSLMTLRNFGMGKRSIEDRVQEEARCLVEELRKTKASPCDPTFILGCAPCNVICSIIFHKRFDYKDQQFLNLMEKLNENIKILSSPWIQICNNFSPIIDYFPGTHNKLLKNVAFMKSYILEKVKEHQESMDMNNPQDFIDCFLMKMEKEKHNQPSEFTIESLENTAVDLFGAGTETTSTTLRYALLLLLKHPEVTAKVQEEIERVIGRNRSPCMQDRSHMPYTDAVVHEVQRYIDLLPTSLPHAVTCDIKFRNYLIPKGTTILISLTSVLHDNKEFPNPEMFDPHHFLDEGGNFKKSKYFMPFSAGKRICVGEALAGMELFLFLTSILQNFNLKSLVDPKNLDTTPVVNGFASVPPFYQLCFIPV
CYP2C9 inhib: blockers of cytochrome P450 2C9 activity – biochemical, luminescence, ADME assay, primary screen; CYP2C9 Supersomes, luciferin-H conversion; P11712; 96,000 tested, 20% active; inhibition, % at 5 µM;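 active = blocking of liver enzyme CYP2C9 beyond about 50% at 5 µM, limit read from the data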
CYP2C19 activ: human CYP2C19 activators, primary screen, biochemical, luminescence; 96,000 tested, under 10 active; activation factor at 5 µM; recombinant CYP2C19, luciferin-H EGE luminescence; hits give high values; 0 = fully inhibited enzyme, 1 = untreated enzyme; Cytochrome P450 2C19 (Homo sapiens), P33261;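 active = activation factor of at least 2 at 5 µM in the primary screen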;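 note: 0 = wells with 2.5 mM tranylcypromine and 1 = vehicle-only wells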
Starred values were filed as active, the others as inactive. Compounds with a hit are over-represented: about 31% of the library has one in this group of screens.

SMILES | CYP2C19 inhib | PLAP activator | CYP2C9 act | CYP2C9 inhib | CYP2C19 activ
COc1ccc(Nc2nc(N)nc(CN3CCN(c4ccccn4)CC3)n2)cc1 | 1 | 1.1 | 1.1 | -7 | 1
O=C(Nc1ccc(Cc2ccncc2)cc1)C1CCC(N2C(=O)C3C4C=CC(C4)C3C2=O)CC1 (stereo unspecified) | 96* | 2.1* | 0 | 95* | 0
O=C(O)c1ccc(Oc2cccc([N+](=O)[O-])c2)cc1C(=O)O | 6 | 1 | 0.9 | 5 | 0.9
CCOC(=O)c1c(C)[nH]c(C(=O)CN2CCOCC2)c1C | 18 | 1 | 0.9 | 13 | 0.8
O=C(CSc1nnc(-c2ccccn2)n1Cc1ccco1)c1ccccc1 | -1 | 1 | 0.5 | 51* | 1
Cc1ccc(Cl)cc1Nc1nc(-c2sc(NC(=O)c3ccco3)nc2C)cs1 | 16 | 1 | 0.4 | 57* | 0.8
COc1ccc(/C=N/NC(=O)c2csc(-n3nc(C)cc3C(F)(F)F)n2)cc1 | 23 | 1.4 | 0.7 | 32 | 0.8
CC12CCC(c3c(CO)nn(-c4ccccc4)c31)C2(C)C (stereo unspecified) | 59* | 1 | 1.2 | -16 | 0.4
COc1ccc(C(=O)OCn2nnc3ccccc3c2=O)cc1OC | -1 | 1 | 0.9 | 6 | 1
COc1ccc(C(=O)CC(c2ccccc2)C2C(=O)CCCC2=O)cc1 (stereo unspecified) | 69* | 1.3 | 0.1 | 93* | 0.3
CC(C)CC(=O)Nc1nc2ccc(S(=O)(=O)N3CCOCC3)cc2s1 | -15 | 1 | 0.9 | 15 | 1.1
Cc1ccc(S(=O)(=O)CNC(=S)c2cccc(C)c2)cc1 | 94* | 1 | 1.9 | -90 | 0.1
COC(=O)c1ccc(NC2(C#N)C(=O)Nc3ccccc32)cc1 (stereo unspecified) | 52* | 1.3 | 0.3 | 71* | 0.5
COc1ccc2[nH]c(=O)c(CNc3ccccc3)cc2c1 | 9 | 1.3 | 1 | 1 | 0.9
CCn1c(Sc2nc(C)nc3scc(-c4cccs4)c23)n[nH]c1=O | 57* | 1.6 | 0.4 | 58* | 0.4
O=C(Nc1ccc(Cc2ccncc2)cc1)C1CCC(N2C(=O)C3CC=CCC3C2=O)CC1 (stereo unspecified) | 58* | 1.1 | 0.3 | 67* | 0.4
O=C(NCc1ccc(F)cc1)C1CCN(S(=O)(=O)N2CCC3(CC2)OCCO3)CC1 | 2 | 1.3 | 0.8 | 25 | 1
C/C(NCc1cccnc1)=C(\C#N)C(=O)NCc1ccccc1 | 82* | 1 | 0.8 | 23 | 0.2
CCOC(=O)N1CCC(NC(=O)Cn2cccc2C(=O)c2ccccc2)CC1 | 23 | 1 | 0.8 | 18 | 0.8
O=C(Cn1c(C(F)(F)F)nc2ccccc21)Nc1ccccc1N1CCOCC1 | 38 | 1.9 | 0.2 | 82* | 0.6
CC(NC(=O)C1CCCN(S(=O)(=O)c2cccc3nonc23)C1)c1ccccc1 (stereo unspecified) | 37 | 0.9 | 0.5 | 53* | 0.6
COc1cc(C2C3=C(CC(C)(C)CC3=O)N(C)C(=O)N2C)cc(OC)c1OC (stereo unspecified) | -7 | 1.3 | 0.7 | 31 | 1.1
O=C1C2CC=CCC2C(=O)N1c1n[nH]c(CCc2ccccc2)n1 (stereo unspecified) | 10 | 1.2 | 1.1 | -14 | 0.9
O=C(CCc1nc(-c2ccccc2)c(-c2ccccc2)o1)OCc1ccc(Br)cc1 | 58* | 1 | 0.2 | 81* | 0.4
CCCC(=N)C1=C(O)CC(CC(C)SCC)CC1=O (stereo unspecified) | 82* | 0.8 | 0.3 | 66* | 0.2
SMILES | CYP2C19 inhib | PLAP activator | CYP2C9 act | CYP2C9 inhib | CYP2C19 activ
Cc1cccc(Cn2c(=O)c3c(nc4n3CCCN4Cc3ccccc3)n(C)c2=O)c1 | 12 | 1.3 | 0.5 | 48 | 0.9
Cc1ccc(CN2CCS(=O)(=O)CC2)cc1 | 66* | 0.9 | 0.6 | 39 | 0.3
CCCCCCn1c(N2CCC(C(N)=O)CC2)nc2c1c(=O)n(C)c(=O)n2C | 5 | 1.3 | 1 | -4 | 0.9
O=C(CN1CCN(Cc2ccc3c(c2)OCO3)CC1)c1c[nH]c2ccccc12 | 3 | 1 | 0.8 | 18 | 1
O=C(COc1ccccc1)Nc1sc2c(c1C(=O)NCc1cccnc1)CCCC2 | 7 | 1 | 0 | 96* | 0.9
CCN(CC)CCOc1ncnc2c1oc1ccccc12 | 66* | 1 | 0.6 | 43 | 0.3
CCN(c1cccc(C)c1)S(=O)(=O)c1cnc[nH]1 | 97* | 1.1 | 0 | 98* | 0
CCC(=O)N(CCC1(C(C)C)CCOC(C)(C)C1)Cc1ccco1 (stereo unspecified) | 59* | 1.3 | 0.9 | 14 | 0.4
CSc1nc(-c2ccco2)nn1S(=O)(=O)c1ccccc1 | 83* | 1 | 2.1* | -115 | 0.2
O=C(O)c1ccc(S(=O)(=O)Nc2ccc(F)c(Cl)c2)cc1 | 3 | 0.9 | 0.9 | 8 | 1
CCOC(=O)N1CCC(c2cc(=O)n3[nH]c(C)c(-c4ccc(F)cc4)c3n2)CC1 | 33 | 1.5 | 0.3 | 68* | 0.7
CC(=O)Nc1nonc1-c1nc2ccccc2n1CCC#N | -4 | 1.3 | 0.9 | 10 | 1
COc1ccc(N(CC(=O)NCCC2=CCCCC2)S(C)(=O)=O)cc1OC | 9 | 1 | 1.4 | -36 | 0.9
COc1cc(OC)cc(C(=O)N[C@H](C(=O)Nc2ccccc2N2CCOCC2)C(C)C)c1 | 48 | 1.4 | 0.6 | 42 | 0.5
Cn1nc(C(F)(F)F)c(/C=N/OC(=O)c2ccc(Cl)cc2)c1Cl | 2 | 0.9 | 0.8 | 19 | 1
CC(C(N)=O)N1C(=O)C2C3C=CC(C3)C2C1=O (stereo unspecified) | -18 | 0.9 | 1.1 | -15 | 1.2
CC(C(=O)N1CCc2ccccc21)n1cccc1 (stereo unspecified) | 82* | 0.9 | 1 | -4 | 0.2
O=c1cc(-c2ccccc2)nc(SCc2ccc(Cl)cc2)[nH]1 | 54* | 1.1 | 0.8 | 25 | 0.5
COc1cc(C(=O)Nc2ccc3c(c2)OCO3)ccc1-n1cnnn1 | -1 | 0.8 | 0.9 | 6 | 1
O=C(CN1CCN(c2ncccn2)CC1)Nc1ccccc1-n1cccc1 | 95* | 1.4 | 0.2 | 79* | 0.1
O=C(CN1CCCCCC1)Nc1ccc(Br)cc1 | 93* | 0.7 | 0.9 | 9 | 0.1
COCCNCCCCOc1c(Cl)cc(C)cc1Br | 17 | 1.3 | 1.1 | -8 | 0.8
Nc1ccc2oc(=O)c3ccccc3c2c1 | 59* | 1.1 | 0.8 | 24 | 0.4
CC1CCCCC12NC(=O)N(CC(=O)c1ccc[nH]1)C2=O (stereo unspecified) | -1 | 0.9 | 0.8 | 16 | 1
C/C(N)=C(\C#N)C(=O)NCc1ccccn1 | 3 | 1 | 0.9 | 14 | 1

Source: PubChem
